# According to PubChem BioAssay (NCATS):
# Results filed as inconclusive are left out. Where a call stands in place of a potency, no number is given. Values without a mark were called inactive. Active and inactive are the calls of the source. The call rests on the fitted dose curve; in most records, active means well fitted inhibition curve with a large enough effect; inconclusive means small, poorly fitted or top-dose-only effect; inactive means flat fitted curve, though single readings scatter.
# Tests used:
# [1] = qHTS profiling for inhibitors of Plasmodium falciparum proliferation (AID 504749); on all read-outs here: nearly all actives have a fitted effect of over 60% in size; settings: P. falciparum in erythrocytes, SYBR Green DNA, 72 h; for activity, negative = inhibition: at 28.7 µM (top of the series)
# How it was run: (§1)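 Three-day growth assay of blood-stage parasites in erythrocytes (0.3% parasitemia, 2.5% hematocrit) at 37 C, 5% CO2, quantified by SYBR Green DNA staining after overnight detergent lysis.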
# [2] = test system: 3D7; test: as above; settings: P. falciparum in erythrocytes, SYBR Green DNA, 72 h; series mostly up to 28.7 µM
# How it was run: as §1
# [3] = test system: 7G8; test: as above; settings: P. falciparum in erythrocytes, SYBR Green DNA, 72 h; series mostly up to 28.7 µM
# How it was run: as §1
# [4] = test system: AA1029; test: as above; settings: P. falciparum in erythrocytes, SYBR Green DNA, 72 h; series mostly up to 28.7 µM
# How it was run: as §1
# [5] = test system: AS120; test: as above; settings: P. falciparum in erythrocytes, SYBR Green DNA, 72 h; series mostly up to 28.7 µM
# How it was run: as §1
# [6] = test system: ATS189; test: as above; settings: P. falciparum in erythrocytes, SYBR Green DNA, 72 h; series mostly up to 28.7 µM
# How it was run: as §1
# [7] = test system: ATS95; test: as above; settings: P. falciparum in erythrocytes, SYBR Green DNA, 72 h; series mostly up to 28.7 µM
# How it was run: as §1
# [8] = test system: C2A; test: as above; settings: P. falciparum in erythrocytes, SYBR Green DNA, 72 h; series mostly up to 28.7 µM
# How it was run: as §1
# [9] = test system: CP185; test: as above; settings: P. falciparum in erythrocytes, SYBR Green DNA, 72 h; series mostly up to 28.7 µM
# How it was run: as §1
# [10] = test system: CP191; test: as above; settings: P. falciparum in erythrocytes, SYBR Green DNA, 72 h; series mostly up to 28.7 µM
# How it was run: as §1
# [11] = test system: CP192; test: as above; settings: P. falciparum in erythrocytes, SYBR Green DNA, 72 h; series mostly up to 28.7 µM
# How it was run: as §1
# [12] = test system: CP194; test: as above; settings: P. falciparum in erythrocytes, SYBR Green DNA, 72 h; series mostly up to 28.7 µM
# How it was run: as §1
# [13] = test system: CP201; test: as above; settings: P. falciparum in erythrocytes, SYBR Green DNA, 72 h; series mostly up to 28.7 µM
# How it was run: as §1
# [14] = test system: CP203; test: as above; settings: P. falciparum in erythrocytes, SYBR Green DNA, 72 h; series mostly up to 28.7 µM
# How it was run: as §1
# [15] = test system: CP211; test: as above; settings: P. falciparum in erythrocytes, SYBR Green DNA, 72 h; series mostly up to 28.7 µM
# How it was run: as §1
# [16] = test system: CP215; test: as above; settings: P. falciparum in erythrocytes, SYBR Green DNA, 72 h; series mostly up to 28.7 µM
# How it was run: as §1
# [17] = test system: CP217; test: as above; settings: P. falciparum in erythrocytes, SYBR Green DNA, 72 h; series mostly up to 28.7 µM
# How it was run: as §1
# [18] = test system: CP237; test: as above; settings: P. falciparum in erythrocytes, SYBR Green DNA, 72 h; series mostly up to 28.7 µM
# How it was run: as §1
# [19] = test system: CP238; test: as above; settings: P. falciparum in erythrocytes, SYBR Green DNA, 72 h; series mostly up to 28.7 µM
# How it was run: as §1
# [20] = test system: CP247; test: as above; settings: P. falciparum in erythrocytes, SYBR Green DNA, 72 h; series mostly up to 28.7 µM
# How it was run: as §1
# Potency means the concentration at half of the fitted maximal effect.
smiles,measurement,setting,value
C[C@]12O[C@H](C[C@]1(O)CO)n1c3ccccc3c3c4c(c5c6ccccc6n2c5c31)CNC4=O,Potency,[1]; parasite line A,398 nM (active)
same,Potency,[1]; parasite line B,447 nM (active)
same,Potency,[2],224 nM (active)
same,Potency,[3],100 nM (active)
same,Potency,[4],316 nM (active)
same,Potency,[5],251 nM (active)
same,Potency,[6],316 nM (active)
same,Potency,[7],355 nM (active)
same,Potency,[8],316 nM (active)
same,Potency,[9],316 nM (active)
same,Potency,[10],282 nM (active)
same,Potency,[11],379 nM (active)
same,Potency,[12],379 nM (active)
same,Potency,[13],536 nM (active)
same,Potency,[14],269 nM (active)
same,Potency,[15],426 nM (active)
same,Potency,[16],426 nM (active)
same,Potency,[17],316 nM (active)
same,Potency,[18],224 nM (active)
same,Potency,[19],282 nM (active)
same,Potency,[20],224 nM (active)
CCC(=O)NCCC1CCc2ccc3c(c21)CCO3 (stereo unspecified),"activity, negative = inhibition",[1]; parasite line A,6.95%
same,"activity, negative = inhibition",[1]; parasite line B,0.538%
same,Potency,[2],inactive
same,Potency,[3],inactive
same,Potency,[4],inactive
same,Potency,[5],inactive
same,Potency,[6],inactive
same,Potency,[7],inactive
same,Potency,[8],inactive
same,Potency,[9],inactive
same,Potency,[10],inactive
same,Potency,[11],inactive
same,Potency,[12],inactive
same,Potency,[13],inactive
same,Potency,[15],inactive
same,Potency,[16],inactive
same,Potency,[17],inactive
same,Potency,[18],inactive
same,Potency,[19],inactive
same,Potency,[20],inactive
CO[C@H]1C[C@@H]2CC[C@@H](C)[C@@](O)(O2)C(=O)C(=O)N2CCCC[C@H]2C(=O)O[C@H]([C@H](C)C[C@@H]2CC[C@@H](OCCO)[C@H](OC)C2)CC(=O)[C@H](C)/C=C(\C)[C@@H](O)[C@@H](OC)C(=O)[C@H](C)C[C@H](C)/C=C/C=C/C=C/1C,Potency,[1]; parasite line A,2240 nM (active)
same,Potency,[1]; parasite line B,1120 nM (active)
same,Potency,[2],1780 nM (active)
same,Potency,[3],1120 nM (active)
same,Potency,[4],1410 nM (active)
same,Potency,[5],1120 nM (active)
same,Potency,[6],1260 nM (active)
same,Potency,[7],2000 nM (active)
same,Potency,[8],3160 nM (active)
same,Potency,[9],3160 nM (active)
same,Potency,[10],1120 nM (active)
same,Potency,[11],4780 nM (active)
same,Potency,[12],1690 nM (active)
same,Potency,[13],6010 nM (active)
same,Potency,[14],1900 nM (active)
same,Potency,[15],4260 nM (active)
same,Potency,[16],1690 nM (active)
same,Potency,[17],1000 nM (active)
same,Potency,[18],2000 nM (active)
same,Potency,[19],2820 nM (active)
same,Potency,[20],1260 nM (active)
CC1=C(/C=C/C(C)=C/C=C/C(C)=C/C=C/C=C(C)/C=C/C=C(C)/C=C/C2=C(C)C(=O)CCC2(C)C)C(C)(C)CCC1=O,"activity, negative = inhibition",[1]; parasite line A,-4.18%
same,"activity, negative = inhibition",[1]; parasite line B,4.39%
same,Potency,[2],inactive
same,Potency,[3],inactive
same,Potency,[4],inactive
same,Potency,[5],inactive
same,Potency,[6],inactive
same,Potency,[7],inactive
same,Potency,[8],inactive
same,Potency,[9],inactive
same,Potency,[10],inactive
same,Potency,[11],inactive
same,Potency,[12],inactive
same,Potency,[13],inactive
same,Potency,[15],inactive
same,Potency,[16],inactive
same,Potency,[17],inactive
same,Potency,[18],inactive
same,Potency,[19],inactive
same,Potency,[20],inactive
CCCCC/C=C\C/C=C\CCCCCCCC(=O)O,"activity, negative = inhibition",[1]; parasite line A,6.83%
same,"activity, negative = inhibition",[1]; parasite line B,5.9%
same,Potency,[2],inactive
same,Potency,[3],inactive
same,Potency,[4],inactive
same,Potency,[5],inactive
same,Potency,[6],inactive
same,Potency,[7],inactive
same,Potency,[8],inactive
same,Potency,[9],inactive
same,Potency,[10],inactive
same,Potency,[11],inactive
same,Potency,[12],inactive
same,Potency,[13],inactive
same,Potency,[14],inactive
same,Potency,[15],inactive
same,Potency,[16],inactive
same,Potency,[17],inactive
same,Potency,[18],inactive
same,Potency,[19],inactive
same,Potency,[20],inactive
Cc1ccccc1,"activity, negative = inhibition",[1]; parasite line A,1.71%
same,"activity, negative = inhibition",[1]; parasite line B,0.119%
same,Potency,[2],inactive
same,Potency,[3],inactive
same,Potency,[4],inactive
same,Potency,[5],inactive
same,Potency,[6],inactive
same,Potency,[7],inactive
same,Potency,[8],inactive
same,Potency,[9],inactive
same,Potency,[10],inactive
same,Potency,[11],inactive
same,Potency,[12],inactive
same,Potency,[13],inactive
same,Potency,[14],inactive
same,Potency,[15],inactive
same,Potency,[16],inactive
same,Potency,[17],inactive
same,Potency,[18],inactive
same,Potency,[19],inactive
same,Potency,[20],inactive
C#CCOc1ccc2c(C)cc(=O)oc2c1,"activity, negative = inhibition",[1]; parasite line A,3.33%
same,"activity, negative = inhibition",[1]; parasite line B,5.62%
same,Potency,[2],inactive
same,Potency,[3],inactive
same,Potency,[4],inactive
same,Potency,[5],inactive
same,Potency,[6],inactive
same,Potency,[7],inactive
same,Potency,[8],inactive
same,Potency,[9],inactive
same,Potency,[10],inactive
same,Potency,[11],inactive
same,Potency,[12],inactive
same,Potency,[13],inactive
same,Potency,[14],inactive
same,Potency,[15],inactive
same,Potency,[16],inactive
same,Potency,[17],inactive
same,Potency,[18],inactive
same,Potency,[19],inactive
same,Potency,[20],inactive
C[C@]12CCC(=O)C=C1CC[C@@H]1[C@@H]2[C@@H](O)C[C@@]2(C)[C@H]1CC[C@]2(O)C(=O)COP(=O)(O)O,"activity, negative = inhibition",[1]; parasite line A,1.99%
same,"activity, negative = inhibition",[1]; parasite line B,-7.41%
same,Potency,[2],inactive
same,Potency,[3],inactive
same,Potency,[4],inactive
same,Potency,[5],inactive
same,Potency,[6],inactive
same,Potency,[7],inactive
same,Potency,[8],inactive
same,Potency,[9],inactive
same,Potency,[10],inactive
same,Potency,[11],inactive
same,Potency,[12],inactive
same,Potency,[13],inactive
same,Potency,[14],inactive
same,Potency,[15],inactive
same,Potency,[16],inactive
same,Potency,[17],inactive
same,Potency,[18],inactive
same,Potency,[19],inactive
Cc1ccccc1OCC(O)CNCCOc1ccc(C(N)=O)cc1 (stereo unspecified),"activity, negative = inhibition",[1]; parasite line A,11.2%
same,"activity, negative = inhibition",[1]; parasite line B,8.46%
same,Potency,[2],inactive
same,Potency,[3],inactive
same,Potency,[4],inactive
same,Potency,[5],inactive
same,Potency,[6],inactive
same,Potency,[7],inactive
same,Potency,[8],inactive
same,Potency,[9],inactive
same,Potency,[10],inactive
same,Potency,[11],inactive
same,Potency,[12],inactive
same,Potency,[13],inactive
same,Potency,[14],inactive
same,Potency,[15],inactive
same,Potency,[16],inactive
same,Potency,[17],inactive
same,Potency,[18],inactive
same,Potency,[19],inactive
same,Potency,[20],inactive
CCNC(=O)[C@@H]1CCCN1C(=O)[C@H](CCCN=C(N)N)NC(=O)[C@H](CC(C)C)NC(=O)[C@@H](Cc1c[nH]c2ccccc12)NC(=O)[C@H](Cc1ccc(O)cc1)NC(=O)[C@H](CO)NC(=O)[C@H](Cc1c[nH]c2ccccc12)NC(=O)[C@H](Cc1cnc[nH]1)NC(=O)[C@@H]1CCC(=O)N1,Potency,[1]; parasite line A,4470 nM (active)
same,Potency,[1]; parasite line B,5620 nM (active)
same,Potency,[2],7080 nM (active)
same,Potency,[3],1120 nM (active)
same,Potency,[4],3160 nM (active)
same,Potency,[5],4470 nM (active)
same,Potency,[6],8910 nM (active)
same,Potency,[7],4470 nM (active)
same,Potency,[8],7080 nM (active)
same,Potency,[9],11200 nM (active)
same,Potency,[10],7940 nM (active)
same,Potency,[11],9530 nM (active)
same,Potency,[12],7570 nM (active)
same,Potency,[13],15100 nM (active)
same,Potency,[15],6750 nM (active)
same,Potency,[16],13500 nM (active)
same,Potency,[17],7080 nM (active)
same,Potency,[18],3550 nM (active)
same,Potency,[19],7080 nM (active)
same,Potency,[20],7080 nM (active)
